Screen size: about 5,500 compounds; about 2,000 (36%) were called active. Another 18% or so got no clear call; they are omitted. No stated cut-off is given here; in the data, active means normalized growth mostly below about 0.91 (no sharp cut-off); inconclusive means no clear call, values can overlap the other calls; inactive means mostly above about 0.92. The list shows a part of the results.
Assay: chemical genetic growth profiling, strain panel (AID 1159580);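 further: tested at 20 µM; growth read once vehicle control cultures reached saturation at 30 °C; 1 = growth at the plate median or of vehicle wells; lower values mean less growth of the strain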
Details: S. cerevisiae deletion strains, growth OD
[1] = locus YDL101C, strain DUN1, active compounds read low
[2] = locus YHR030C, strain SLT2, active compounds read low

Measured: normalized growth

N#Cc1cccc(CSC2=NCN(C3CC3)CN2)c1
inactive: locus YAL013W, strain DEP1, active compounds read low 1 | locus YBR229C, strain ROT2, active compounds read low 1.01 | [1] 0.98 | locus YDR150W, strain NUM1, active compounds read low 0.934 | locus YEL061C, strain CIN8, active compounds read low 1.02 | locus YGR078C, strain PAC10, active compounds read low 0.996 | [2] 1 | locus YHR087W, strain rtc3, active compounds read low 1.03 | locus YJL187C, strain SWE1, active compounds read low 1 | locus YJR043C, strain POL32, active compounds read low 0.979 | locus YJR075W, strain HOC1, active compounds read low 0.989 | locus YKL190W, strain CNB1, active compounds read low 1.01 | locus YLR039C, strain RIC1, active compounds read low 1.05 | locus YLR058C, strain SHM2 (second series), active compounds read low 1.01 | locus YLR085C, strain ARP6, active compounds read low 0.993 | locus YLR262C, strain YPT6, active compounds read low 1.04 | locus YML094W, strain GIM5, active compounds read low 1.01 | locus YMR219W, strain ESC1, active compounds read low 1.01 | locus YMR263W, strain SAP30, active compounds read low 0.952 | locus YMR307W, strain GAS1, active compounds read low 0.978 | locus YNL153C, strain GIM3, active compounds read low 0.997 | locus YNL298W, strain CLA4 (second series), active compounds read low 1.02 | locus YNL322C, strain KRE1, active compounds read low 0.999 | locus YNR030W, strain Alg12, active compounds read low 1.02 | locus YPL055C, strain LGE1, active compounds read low 0.886 | locus YPL241C, strain CIN2, active compounds read low 1.01 | locus YPR135W, strain CTF4, active compounds read low 1

N#Cc1ccc(Oc2sccc2[N+](=O)[O-])cc1
inactive: locus YAR019C, strain CDC15, active compounds read low 0.937 | locus YBL105C, strain PKC1, active compounds read low 0.978 | locus YBR135W, strain CKS1, active compounds read low 0.946 | locus YBR136W, strain MEC1, active compounds read low 0.971 | locus YBR160W, strain CDC28, active compounds read low 0.992 | locus YDL017W, strain CDC7, active compounds read low 0.985 | locus YDL028C, strain MPS1, active compounds read low 0.978 | [1] 0.959 | locus YDL108W, strain KIN28, active compounds read low 0.97 | locus YDL132W, strain cdc53, active compounds read low 0.942 | locus YDL214C, strain PRR2, active compounds read low 0.901 | locus YDR052C, strain DBF4, active compounds read low 0.975 | locus YDR054C, strain cdc34, active compounds read low 0.907 | locus YDR226W, strain ADK1, active compounds read low 0.98 | locus YDR477W, strain SNF1, active compounds read low 0.888 | locus YER123W, strain YCK3, active compounds read low 0.748 | locus YER133W, strain GLC7, active compounds read low 0.847 | locus YFL009W, strain cdc4, active compounds read low 0.908 | locus YFL029C, strain CAK1, active compounds read low 0.907 | locus YFR003C, strain YPI1, active compounds read low 0.975 | locus YFR019W, strain FAB1, active compounds read low 0.924 | locus YFR028C, strain CDC14, active compounds read low 0.953 | locus YGR040W, strain KSS1, active compounds read low 0.867 | locus YGR052W, strain FMP48, active compounds read low 0.879 | locus YGR092W, strain DBF2, active compounds read low 0.769 | [2] 0.942 | locus YHR079C, strain IRE1, active compounds read low 0.955 | locus YHR082C, strain KSP1, active compounds read low 0.934 | locus YHR205W, strain SCH9, active compounds read low 0.894 | locus YIL147C, strain SLN1, active compounds read low 0.969 | locus YJL095W, strain BCK1, active compounds read low 0.825 | locus YJL128C, strain PBS2, active compounds read low 0.923 | locus YJL157C, strain FAR1, active compounds read low 0.883 | locus YJR016C, strain ILV3, active compounds read low 0.946 | locus YJR066W, strain TOR1 (second series), active compounds read low 0.821 | locus YJR066W, strain TOR1, active compounds read low 0.907 | locus YKL048C, strain ELM1, active compounds read low 0.95 | locus YKL067W, strain YNK1, active compounds read low 0.895 | locus YKL101W, strain HSL1, active compounds read low 0.927 | locus YKL193C, strain SDS22, active compounds read low 0.941 | locus YKL203C, strain TOR2, active compounds read low 0.911 | locus YLR133W, strain CKI1, active compounds read low 0.933 | locus YLR403W, strain SFP1, active compounds read low 0.863 | locus YML070W, strain DAK1, active compounds read low 0.869 | locus YMR001C, strain CDC5, active compounds read low 0.935 | locus YMR205C, strain PFK2 (second series), active compounds read low 0.899 | locus YMR277W, strain FCP1, active compounds read low 0.92 | locus YNL006W, strain LST8, active compounds read low 0.932 | locus YNL020C, strain ARK1, active compounds read low 0.934 | locus YNL161W, strain CBK1, active compounds read low 0.956 | locus YNL183C, strain NPR1, active compounds read low 0.856 | locus YNL207W, strain RIO2, active compounds read low 0.956 | locus YNL222W, strain SSU72, active compounds read low 0.957 | locus YNL307C, strain MCK1 (second series), active compounds read low 0.918 | locus YOL078W, strain AVO1, active compounds read low 0.914 | locus YOL136C, strain PFK27, active compounds read low 0.901 | locus YOR061W, strain CKA2, active compounds read low 0.886 | locus YOR119C, strain RIO1, active compounds read low 0.925 | locus YOR231W, strain MKK1, active compounds read low 0.837 | locus YOR329C, strain SCD5, active compounds read low 0.977 | locus YPL031C, strain PHO85, active compounds read low 0.876 | locus YPL153C, strain RAD53, active compounds read low 0.866 | locus YPL204W, strain HRR25, active compounds read low 0.872 | locus YPL209C, strain IPL1, active compounds read low 0.98 | locus YPL256C, strain CLN2, active compounds read low 1.05 | locus YPR025C, strain CCL1, active compounds read low 0.971 | locus YPR106W, strain ISR1, active compounds read low 0.96 | locus YPR111W, strain DBF20, active compounds read low 0.993 | strain NNK1, active compounds read low 0.971 | strain TSCII, active compounds read low 0.921
active: locus YLR113W, strain HOG1, active compounds read low 0.76
